# Tested on: Plasmodium falciparum
# Assay: GSK_TCMDC: Inhibition of Plasmodium falciparum 3D7 in whole red blood cells, using parasite LDH activity as an index of growth. Test compounds present at 2uM
# Type: functional
row,Structure (SMILES),Inhibition [%]
1,O=C(c1cc(-c2ccco2)n[nH]1)N1CCN(S(=O)(=O)c2ccc(Br)cc2)CC1,95
2,CN1CCC(Oc2ccc(Nc3nccc(NCC(O)c4ccccc4)n3)cc2Cl)CC1 (stereo not given),100
3,O=C(Nc1cccnc1)c1cn(-c2ccccc2)nc1-c1cccs1,99
4,CCN(CCCN1CCCCC1)c1cc(C)nc(Nc2ccc(C)c(F)c2)n1.O=C(O)C(F)(F)F,100
5,CC(C)(C)Nc1cc(C(=O)N[C@@H](Cc2ccccc2)[C@H](O)CNC2CCOCC2)cc(N2CCCCS2(=O)=O)c1,99
6,CC(C)n1ncc2c(C(=O)N3CCCc4ccccc43)cc(-c3ccccc3)nc21,100
7,COc1ccc(Nc2nccc(N3CCC(NC(=O)Nc4cccc(C(C)=O)c4)C3)n2)cc1 (stereo not given),98
8,CN(C)C(CNC(=O)c1cc(-c2ccncc2)c(-c2ccc(NC(=O)Nc3ccccc3)cc2)o1)c1ccccc1.O=C(O)C(F)(F)F (stereo not given),100
9,Cc1cc(=O)c(-c2ccc(Oc3cccc(Cl)c3)cc2)c(C)[nH]1,95
10,CCOC(=O)CC[C@H](NC(=O)c1ccc(NS(=O)(=O)c2ccc(-c3cnc(N)[nH]c3=O)cc2)cc1)C(=O)OCC,95
11,Cc1cc(Cl)ccc1NC(=O)Nc1ccc2nccc(N3CCN(C)CC3)c2c1,100
12,Cl.N=C(N)Nc1ccc(CCc2ccc(NC(=N)N)cc2)cc1,96
13,CCCC(C)N(Cc1ccc(C(C)(C)C)cc1)C(=O)c1cccc(C#N)c1 (stereo not given),86
14,CCC[C@@H]([C@@H](CC1CCCCC1)C(=O)N[C@H](C(=O)Nc1nccs1)C(C)(C)SC)N(O)C=O,97
15,CCOC(=O)CCCCOc1c(OC)cc(Cc2cnc(N)nc2N)cc1OC,95
16,O=C(Nc1cc2cc(-c3ccc(CN4CCCCC4)cc3)ccc2n2cnnc12)NC1CCCC1,100
17,COc1cc(Cc2cnc(N)nc2N)c2c(c1OC)OC(C)C=C2 (stereo not given),87
18,CCOc1ccc(C(C)NC(=O)Nc2ccccc2)cc1OCC (stereo not given),96
19,CC1CN(Cc2ccccc2)CCN1c1ccc(NC(=O)c2ccc(F)cc2)cc1.O=C(O)C(F)(F)F (stereo not given),87
20,CCCCn1c(N)c(N(Cc2ccco2)C(=O)C=Cc2cc(OC)c3c(c2)OCCO3)c(O)nc1=O,85

row,Structure (SMILES),Inhibition [%]
1,COc1ccc(-n2ccnc2SCC(=O)Nc2cc(Cl)ccc2OC)c(OC)c1,96
2,C=C[C@H]1CN(CCCCCCC)CC[C@H]1CC(=O)Nc1cnnc2ccc(OC)cc12.O=C(O)C(=O)O,100
3,CC(C)c1ccc(CN2CCCCC(NC(=O)c3cc(-c4ccccc4F)cs3)C2)cc1.O=C(O)C(F)(F)F (stereo not given),99
4,N#Cc1ccc(/C=C/C(=O)NCCCCCN2CCN(C(=O)Nc3ccc(Cl)c(C(F)(F)F)c3)CC2)cc1,94
5,COc1ccc(CNC2CCN(C)CC2)cc1-c1ccc(S(=O)(=O)NCc2ccccc2)s1.O=C(O)C(F)(F)F,100
6,O=C1Nc2cccc3c2C1(CCCCN1CCC(c2c(-c4ccccc4)[nH]c4ccccc24)CC1)CCC3 (stereo not given),84
7,CCCNCc1ccc(-c2ccc(CN(C(=O)c3nn(-c4ccccc4)nc3C)C3CCOCC3)cc2)nc1.O=C(O)C(F)(F)F,98
8,Br.Oc1ccc(CCNCCCCNCCc2ccc(Cl)cc2)cc1O,94
9,NS(=O)(=O)c1cccc(-c2ccc3nccc(-c4cccc(S(N)(=O)=O)c4)c3c2)c1,98
10,Cc1cccc(NC(=O)NC2CCN(CCCCCNC(=O)/C=C/c3ccc(Cl)c(Cl)c3)CC2)c1,100
11,O=C(Nc1ccccc1Br)c1cn(-c2ccccc2)nc1-c1cccc([N+](=O)[O-])c1,92
12,CCCc1cc(N2CCC(c3ccccc3)(N3CCCCC3)CC2)nc(Nc2ccc(OC)cc2)n1,81
13,Br.CC1(C)NC(N)=NC(=N)N1OCCCOc1ccccc1N,93
14,COc1ccccc1CNc1ncc(-c2ccsc2)c(-c2nccs2)n1,91
15,Cc1cc(N[C@@H](Cc2ccccc2)C(=O)NCCc2ccccc2)nc(NCCc2ccccc2)n1.O=C(O)C(F)(F)F,100
16,CCOC(=O)NCC(=O)Nc1cccc(-c2cccc(-c3nc4cc(C(F)(F)F)ccc4[nH]3)c2)c1,91
17,O=C(NCCCCN1CCN(c2ccc3c(c2)CCC3)CC1)c1ccc(NC(=O)c2ccc(Cl)cc2)cc1,98
18,Cc1noc(C)c1S(=O)(=O)N(C)Cc1ccc(-c2ccc(Cl)cc2)o1,100
19,COc1ccc2ncc(F)c([C@@H](O)CN3CCC(NCc4ccc5c(c4)NCCS5)CC3)c2n1.Cl,99
20,COc1ccccc1C1CCN(C2CCC(NC(=O)/C=C/c3cc(C(F)(F)F)ccc3F)CC2)CC1 (stereo not given),97

# Tested on: Plasmodium falciparum
# Assay: GSK_TCMDC: Inhibition of Plasmodium falciparum Dd2 in whole red blood cells, using parasite LDH activity as an index of growth. Test compounds present at 2uM
# Type: functional
row,Structure (SMILES),Inhibition [%]
1,O=C(c1cc(-c2ccco2)n[nH]1)N1CCN(S(=O)(=O)c2ccc(Br)cc2)CC1,90
2,CN1CCC(Oc2ccc(Nc3nccc(NCC(O)c4ccccc4)n3)cc2Cl)CC1 (stereo not given),99
3,O=C(Nc1cccnc1)c1cn(-c2ccccc2)nc1-c1cccs1,61
4,CCN(CCCN1CCCCC1)c1cc(C)nc(Nc2ccc(C)c(F)c2)n1.O=C(O)C(F)(F)F,92
5,CC(C)(C)Nc1cc(C(=O)N[C@@H](Cc2ccccc2)[C@H](O)CNC2CCOCC2)cc(N2CCCCS2(=O)=O)c1,98
6,CC(C)n1ncc2c(C(=O)N3CCCc4ccccc43)cc(-c3ccccc3)nc21,82
7,COc1ccc(Nc2nccc(N3CCC(NC(=O)Nc4cccc(C(C)=O)c4)C3)n2)cc1 (stereo not given),79
8,CN(C)C(CNC(=O)c1cc(-c2ccncc2)c(-c2ccc(NC(=O)Nc3ccccc3)cc2)o1)c1ccccc1.O=C(O)C(F)(F)F (stereo not given),96
9,Cc1cc(=O)c(-c2ccc(Oc3cccc(Cl)c3)cc2)c(C)[nH]1,89
10,CCOC(=O)CC[C@H](NC(=O)c1ccc(NS(=O)(=O)c2ccc(-c3cnc(N)[nH]c3=O)cc2)cc1)C(=O)OCC,2
11,Cc1cc(Cl)ccc1NC(=O)Nc1ccc2nccc(N3CCN(C)CC3)c2c1,74
12,Cl.N=C(N)Nc1ccc(CCc2ccc(NC(=N)N)cc2)cc1,95
13,CCCC(C)N(Cc1ccc(C(C)(C)C)cc1)C(=O)c1cccc(C#N)c1 (stereo not given),45
14,CCC[C@@H]([C@@H](CC1CCCCC1)C(=O)N[C@H](C(=O)Nc1nccs1)C(C)(C)SC)N(O)C=O,98
15,CCOC(=O)CCCCOc1c(OC)cc(Cc2cnc(N)nc2N)cc1OC,0
16,O=C(Nc1cc2cc(-c3ccc(CN4CCCCC4)cc3)ccc2n2cnnc12)NC1CCCC1,98
17,COc1cc(Cc2cnc(N)nc2N)c2c(c1OC)OC(C)C=C2 (stereo not given),1
18,CCOc1ccc(C(C)NC(=O)Nc2ccccc2)cc1OCC (stereo not given),95
19,CC1CN(Cc2ccccc2)CCN1c1ccc(NC(=O)c2ccc(F)cc2)cc1.O=C(O)C(F)(F)F (stereo not given),89
20,CCCCn1c(N)c(N(Cc2ccco2)C(=O)C=Cc2cc(OC)c3c(c2)OCCO3)c(O)nc1=O,94

row,Structure (SMILES),Inhibition [%]
1,COc1ccc(-n2ccnc2SCC(=O)Nc2cc(Cl)ccc2OC)c(OC)c1,92
2,C=C[C@H]1CN(CCCCCCC)CC[C@H]1CC(=O)Nc1cnnc2ccc(OC)cc12.O=C(O)C(=O)O,100
3,CC(C)c1ccc(CN2CCCCC(NC(=O)c3cc(-c4ccccc4F)cs3)C2)cc1.O=C(O)C(F)(F)F (stereo not given),84
4,N#Cc1ccc(/C=C/C(=O)NCCCCCN2CCN(C(=O)Nc3ccc(Cl)c(C(F)(F)F)c3)CC2)cc1,0
5,COc1ccc(CNC2CCN(C)CC2)cc1-c1ccc(S(=O)(=O)NCc2ccccc2)s1.O=C(O)C(F)(F)F,100
6,O=C1Nc2cccc3c2C1(CCCCN1CCC(c2c(-c4ccccc4)[nH]c4ccccc24)CC1)CCC3 (stereo not given),33
7,CCCNCc1ccc(-c2ccc(CN(C(=O)c3nn(-c4ccccc4)nc3C)C3CCOCC3)cc2)nc1.O=C(O)C(F)(F)F,0
8,Br.Oc1ccc(CCNCCCCNCCc2ccc(Cl)cc2)cc1O,0
9,NS(=O)(=O)c1cccc(-c2ccc3nccc(-c4cccc(S(N)(=O)=O)c4)c3c2)c1,99
10,Cc1cccc(NC(=O)NC2CCN(CCCCCNC(=O)/C=C/c3ccc(Cl)c(Cl)c3)CC2)c1,21
11,O=C(Nc1ccccc1Br)c1cn(-c2ccccc2)nc1-c1cccc([N+](=O)[O-])c1,36
12,CCCc1cc(N2CCC(c3ccccc3)(N3CCCCC3)CC2)nc(Nc2ccc(OC)cc2)n1,28
13,Br.CC1(C)NC(N)=NC(=N)N1OCCCOc1ccccc1N,95
14,COc1ccccc1CNc1ncc(-c2ccsc2)c(-c2nccs2)n1,84
15,Cc1cc(N[C@@H](Cc2ccccc2)C(=O)NCCc2ccccc2)nc(NCCc2ccccc2)n1.O=C(O)C(F)(F)F,57
16,CCOC(=O)NCC(=O)Nc1cccc(-c2cccc(-c3nc4cc(C(F)(F)F)ccc4[nH]3)c2)c1,34
17,O=C(NCCCCN1CCN(c2ccc3c(c2)CCC3)CC1)c1ccc(NC(=O)c2ccc(Cl)cc2)cc1,35
18,Cc1noc(C)c1S(=O)(=O)N(C)Cc1ccc(-c2ccc(Cl)cc2)o1,100
19,COc1ccc2ncc(F)c([C@@H](O)CN3CCC(NCc4ccc5c(c4)NCCS5)CC3)c2n1.Cl,69
20,COc1ccccc1C1CCN(C2CCC(NC(=O)/C=C/c3cc(C(F)(F)F)ccc3F)CC2)CC1 (stereo not given),32

# — ChEMBL document CHEMBL1157539, “Thousands of chemical starting points for antimalarial lead identification” (Nature, 2010)
